Screens as filed in PubChem BioAssay.
Rac1 wt modul: alters GTP binding to wildtype human Rac1 | P63000 | GST-Rac1 beads, fluorescent GTP binding, flow cytometry; actives lie on both sides; 0 = cold GTP competed, 100 = untreated | GTP binding activity (% of control), % at 10 µM | 190,000 compounds, 0.27% hits;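 active = GTP binding activity at least 20 points away from the 100% control level, either lower or higher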
Rab2 wt GTP: changes GTP binding to wildtype dog Rab2A, up or down; GTP binding activity, % at 10 µM; GST-Rab2 wt beads, Bodipy-GTP binding, flow cytometry; 190,000 compounds, 0.19% hits; AID 760; P61105;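 active = GTP binding activity at least 20 points away from 100%, either lowered or raised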;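 note: 0% = beads with excess unlabeled GTP and 100% = no-compound control corrected for plate trend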
HRas wt GTP: human HRas wildtype GTP binding, change in either direction; GST-Ras wt beads, Bodipy-FL-GTP binding, flow cytometry; actives lie on both sides; GTP binding activity, % at 10 µM; 190,000 compounds, 0.14% hits;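 active = GTP binding activity at least 20% away from the 100% baseline, either lowered as inhibitor or raised as activator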;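 note: 0% = unlabeled GTP competition control and 100% = no-compound control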
Target sequence (P01112 whole entry, looked up): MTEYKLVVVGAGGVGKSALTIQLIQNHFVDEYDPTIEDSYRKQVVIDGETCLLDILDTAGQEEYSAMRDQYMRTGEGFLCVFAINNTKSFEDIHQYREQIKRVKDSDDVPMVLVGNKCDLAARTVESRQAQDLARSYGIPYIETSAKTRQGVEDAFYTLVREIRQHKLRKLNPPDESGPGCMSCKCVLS
Rab7 wt modul: modulators of GTP binding to dog Rab7 wildtype GTPase | GTP binding activity (percent of control), % at 10 µM | 190,000 compounds, 0.055% hits | AID 758 | GST-Rab7 beads, fluorescent GTP binding, flow cytometry; actives lie on both sides; untreated = 100%, excess cold GTP = 0%;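 active = fluorescent GTP binding to Rab7 beads changed by at least 20 points from the 100% baseline, either direction, mostly lower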;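 note: median green fluorescence of bound Bodipy-FL-GTP per Rab7 bead population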
Rac1 mut GTP: modulators of GTP binding to human Rac1 activated mutant | P63000 | GST-Rac1 activated beads, fluorescent GTP binding, flow cytometry; actives lie on both sides; 100% means binding = to untreated wells | percent activity (GTP binding), % at 10 µM | 190,000 compounds, 0.11% hits;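 active = GTP binding at least 20 percentage points away from the 100% baseline, in either direction, so actives lie on both sides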
Cdc42 wt: modulators (inhibitors or activators) of GTP binding to human Cdc42 wildtype; P60953; 190,000 compounds, 0.2% hits; percent activity (GTP binding), % at 10 µM; GST-Cdc42 beads, Bodipy-GTP binding, flow cytometry; actives lie on both sides;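 active = percent activity GTP binding at least 20 points away from the 100% baseline, either down as inhibitor or up as activator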;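 note: median bead fluorescence of bound Bodipy-FL-GTP at 100 nM; 0% = excess unlabeled GTP control and 100% = no compound control; below 100% means less GTP binding so inhibitor and above means activator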
Target sequence (P60953 whole entry, looked up): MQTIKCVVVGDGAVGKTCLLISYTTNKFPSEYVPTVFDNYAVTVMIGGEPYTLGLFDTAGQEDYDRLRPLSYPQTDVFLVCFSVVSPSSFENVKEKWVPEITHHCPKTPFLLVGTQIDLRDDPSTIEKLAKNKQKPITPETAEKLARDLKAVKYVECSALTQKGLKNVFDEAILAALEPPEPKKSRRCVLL
* hit, by the source's call; [ ] = dose if it differs, or a comment. An excerpt weighted towards active compounds, which were near 0.4% of everything screened.

SMILES	Rac1 wt modul	Rab2 wt GTP	HRas wt GTP	Rab7 wt modul	Rac1 mut GTP	Cdc42 wt
CC(C)NC(=O)CSCc1c(F)cccc1Cl	102	96	99	98	97	98
O=C(c1nnsc1S(=O)(=O)c1ccc(Cl)cc1)N1CCOCC1	106	106	102	107	120*[activator]	105
Cc1ccc(O)c(C(=O)c2cnn(C(=O)Cc3csc(C)n3)c2)c1	93	85	77*	79*	91	83
N#CCCN(/N=C/c1cccnc1)C1=NS(=O)(=O)c2ccccc21	85	87	87	96	95	89
O=Nc1c(O)[nH]c2ccc(F)cc12	100	96	96	102	93	94
CCn1cc(C(=O)O)c(=O)c2cc(F)c(N/N=C/c3ccccc3[N+](=O)[O-])cc21	64*	58*	63*	77*	78*	82
Cc1cccc(-n2cc(CNCCN3CCOC3=O)c(-c3cccc(F)c3)n2)c1	95	96	97	98	95	94
O=C(CCc1nc2ccccc2[nH]c1=O)OCC(=O)N1CCc2ccccc21	130*[activator]	107	106	103	106	114
O=C(CCc1ccccn1)N1CCCC(CNS(=O)(=O)c2cccs2)C1 (stereo unspecified)	54*	62*	60*	62*	53*	61*
Cc1ccc(OCCn2cnc3cc([N+](=O)[O-])ccc3c2=O)cc1	90	79*	82	100	87	79*
NC1=NC(=O)/C(=C/c2cn(CCC(=O)O)nc2-c2ccc(Cl)cc2)S1	77*	81	81	89	85	85
C#CCOCCOCCOCCNc1nc(N2CCN(C(=O)[C@H](CCCCN)n3cc(C(N)CO)nn3)CC2)nc(N2CCN(C(=O)[C@H](CCC(=O)O)n3cc(C(N)[C@H](C)CC)nn3)CC2)n1 (stereo partly specified)	100	99	101	98	97	101
C[N+]1(CC(O)COCC2COc3ccccc3O2)CCOCC1 (stereo unspecified)	98	102	97	106	96	94
NC(=S)N=Nc1c(O)[nH]c2cc(F)c(F)cc12	81	78*	80	90	89	91
COc1ccccc1NC(=O)CN(c1ccc(C)cc1)S(=O)(=O)c1c(C)n[nH]c1C	103	98	99	94	99	98
Nc1[nH]n2c(=O)cc(-c3ccccc3)nc2c1N=Nc1ccccc1	98	94	95	97	94	95
COC(=O)C1CCCN1C(=O)COc1ccc(Cl)cc1Br (stereo unspecified)	103	95	99	98	99	100
C[C@@H]1CN(C(=O)c2nc3ccc(Cl)cn3c2CN2CCc3sccc3C2)C[C@H](C)O1	103	91	96	93	96	94
CCc1ccc(NC(=O)Cn2c3[n+](c4c(F)c(F)ccc42)CCCCC3)cc1	97	100	100	107	94	98
Cc1ccc(/C=C(\CCC(=O)O)c2nc3ccccc3s2)cc1[N+](=O)[O-]	83	79*	86	87	78*	83
CC(C)(C)NC(=O)CSc1nccn1Cc1ccccc1	75*	85	86	90	82	77*
Clc1ccc(CNc2ccc3nnc(-c4ccccc4)n3n2)cc1	98	97	97	94	97	98
CN1CCN(S(=O)(=O)c2ccc(NC(=O)c3ccc(Br)s3)cc2)CC1	99	97	98	101	96	99
O=C(NCC1CCCO1)c1ccc(COc2ccccc2Br)cc1 (stereo unspecified)	103	101	100	101	102	99
CCOC(=O)/C=C1\SCC(=O)N1CCOc1cccc(Br)c1	86	79*	62*	73*	84	83
O=C(O)c1cn(CCOc2ccccc2Cl)c2ccccc12	121*[activator]	119	113	113	115	117
O=C(O)COc1ccccc1/C=N/NC(=O)c1cccc(S(=O)(=O)Nc2cccc(Cl)c2)c1	75*	82	87	94	82	82
COc1cc(/C=C(\C#N)c2nc3ccc(C)cc3[nH]2)cc([N+](=O)[O-])c1O	70*	77*	83	84	85	78*
